Results reported in PubChem BioAssay (Tox21).
Records with an inconclusive call do not appear. Activity calls are given as the source filed them. Unless noted, the call rests on the fitted dose curve; in most records, active means well fitted curve in the direction sought with a large enough effect in the repeat runs; inconclusive means weak or mixed curves; inactive means no such curve, though single readings can be large; an effect the other way counts as inactive or inconclusive.

Assays:
[1] = qHTS assay to identify aromatase inhibitors - cell viability counter screen (AID 743084);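 further: cells stimulated with testosterone during compound exposure; nearly all actives have a fitted effect of over 55% in size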
[2] = biological target: Aryl hydrocarbon receptor (Homo sapiens) (UniProt P35869); assay: qHTS assay to identify small molecule that activate the aryl hydrocarbon receptor (AhR) signaling pathway (AID 743085);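 further: HG2L7.5c1 human HepG2 liver cells with stably integrated DRE-driven firefly reporter; series mostly up to about 70 µM; nearly all actives have a fitted effect of over 15% in size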
Summary of the method: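 Compounds were tested in HepG2 hepatocellular carcinoma cells harbouring a stably integrated luciferase gene under control of 20 DREs. Increased reporter signal after 24 h treatment at 37C was taken as AhR activation.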

[3] = qHTS assay to identify small molecule that activate the aryl hydrocarbon receptor (AhR) signaling pathway - cell viability counter screen (AID 743086);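 further: HepG2 liver cells carrying the AhR DRE luciferase reporter; series mostly up to about 70 µM; nearly all actives have a fitted effect of over 45% in size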
Summary of the method: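 HepG2-AhR-luc (HG2L7.5c1) cells, 4000/well, were preincubated 5 h at 37C, exposed to compound in qHTS format for 24 hr at 37C, then given CellTiter-Fluor for 30 min; viability was read as fluorescence in the reporter wells.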

[4] = biological target: Peroxisome proliferator-activated receptor gamma (Homo sapiens) (UniProt P37231); assay: qHTS assay to identify small molecule agonists of the peroxisome proliferator-activated receptor gamma (PPARg) signaling pathway (AID 743094; active means well fitted activation curve with a large enough effect in the signal ratio in the repeat runs, not every such curve was filed as active; the % refers to the signal ratio; further: potency means the concentration at half of the fitted maximal effect)
Summary of the method: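 Agonist activity was taken from a beta-lactamase reporter (FRET substrate, 1 h at room temperature) in HEK293H cells carrying a PPARg UAS-bla construct. Compounds in DMSO were incubated 17 h at 37C after a 5 h cell pre-incubation.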

[5] = biological target: Peroxisome proliferator-activated receptor gamma (Homo sapiens) (UniProt P37231); assay: qHTS assay to identify small molecule antagonists of the peroxisome proliferator-activated receptor gamma (PPARg) signaling pathway (AID 743191; calls by dose curve; further: series mostly up to about 63 µM; nearly all actives have a fitted effect of over 30% in size)
Summary of the method: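 GeneBLAzer PPARg UAS-bla HEK293H cells carrying a UAS-driven beta-lactamase reporter were plated at 3000 cells/well, preincubated 5 h at 37C, then given compound for 17 h at 37C; LiveBLAzer B/G FRET substrate was read after 1 h at room temperature.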

[6] = qHTS assay to identify small molecule antagonists of the peroxisome proliferator-activated receptor gamma (PPARg) signaling pathway - cell viability counter screen (AID 743194); further: nearly all actives have a fitted effect of over 55% in size; further: potency means the concentration at half of the fitted maximal effect
Summary of the method: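 PPARg-UAS-bla HEK293H cells were plated, rested 5 h at 37 C, then treated with compounds plus rosiglitazone (50 nM final) for 17 h at 37 C; viability was then read by CellTiter-Glo luminescence after 30 min at room temperature.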

[7] = qHTS assay for small molecule agonists of the antioxidant response element (ARE) signaling pathway (AID 743202; active means well fitted activation curve with a large enough effect in the signal ratio in the repeat runs, not every such curve was filed as active; the % refers to the signal ratio)
Summary of the method: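 Following a 16 h, 37 C exposure of reporter HepG2 cells (ARE-driven beta-lactamase, 2,000 cells/well) to compounds, FRET substrate was applied for 2 h at room temperature and fluorescence intensity recorded.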

[8] = qHTS assay for small molecule agonists of the antioxidant response element (ARE) signaling pathway - cell viability counter screen (AID 743203; calls by dose curve; further: nearly all actives have a fitted effect of over 55% in size)
Summary of the method: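 Viability counter screen: CellTiter-Glo luminescence, read after 30 min at room temperature, in ARE-bla HepG2 wells. Compound exposure lasted 16 h at 37C/5% CO2, following a 5 h pre-incubation of the cells after plating.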

[9] = qHTS assay for small molecule activators of the heat shock response signaling pathway - cell viability counter screen (AID 743209); further: nearly all actives have a fitted effect of over 50% in size
Summary of the method: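 Cytotoxicity counter screen run in the same wells as the heat-shock bla reporter assay: HeLa HSE-bla cells, 5 h compound exposure at 37 C, viability read by CellTiter-Glo luminescence.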

[10] = qHTS assay for small molecule activators of the heat shock response signaling pathway (AID 743210; active means well fitted activation curve with a large enough effect in the signal ratio in the repeat runs, with a control signal flat, not every such curve was filed as active; the % refers to the signal ratio; further: series mostly up to about 63 µM)
Summary of the method: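 Heat shock element–beta-lactamase HeLa reporter cells; qHTS with compounds for 5 h at 37 C; detection by FRET substrate fluorescence after 2.5 h at RT.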

Measured: Potency

Chain of Aryl hydrocarbon receptor (Homo sapiens) (P35869 whole entry, looked up): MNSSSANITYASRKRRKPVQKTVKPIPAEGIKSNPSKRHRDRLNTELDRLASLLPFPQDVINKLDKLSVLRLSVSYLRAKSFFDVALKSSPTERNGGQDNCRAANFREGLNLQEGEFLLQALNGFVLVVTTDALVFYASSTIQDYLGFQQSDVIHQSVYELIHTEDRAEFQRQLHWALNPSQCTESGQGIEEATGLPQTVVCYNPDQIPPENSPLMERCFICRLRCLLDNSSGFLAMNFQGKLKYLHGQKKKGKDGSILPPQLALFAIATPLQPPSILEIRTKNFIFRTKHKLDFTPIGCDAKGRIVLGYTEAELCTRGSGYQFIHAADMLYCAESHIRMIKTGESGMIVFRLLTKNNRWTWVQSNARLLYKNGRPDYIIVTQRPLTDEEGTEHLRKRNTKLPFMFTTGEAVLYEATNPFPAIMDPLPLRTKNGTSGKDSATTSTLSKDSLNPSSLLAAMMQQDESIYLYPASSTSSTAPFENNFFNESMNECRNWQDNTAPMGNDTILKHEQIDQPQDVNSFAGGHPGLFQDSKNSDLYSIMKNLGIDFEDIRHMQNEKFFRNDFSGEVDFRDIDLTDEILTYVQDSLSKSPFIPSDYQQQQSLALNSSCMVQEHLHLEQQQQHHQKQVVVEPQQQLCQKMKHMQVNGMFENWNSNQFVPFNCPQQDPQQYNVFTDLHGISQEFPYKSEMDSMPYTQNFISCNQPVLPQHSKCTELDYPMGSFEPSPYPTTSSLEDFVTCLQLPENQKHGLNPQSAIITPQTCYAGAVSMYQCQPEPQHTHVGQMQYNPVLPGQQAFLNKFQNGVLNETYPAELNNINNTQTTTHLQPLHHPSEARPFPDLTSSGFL
Chain of Peroxisome proliferator-activated receptor gamma (Homo sapiens) (P37231 whole entry, looked up): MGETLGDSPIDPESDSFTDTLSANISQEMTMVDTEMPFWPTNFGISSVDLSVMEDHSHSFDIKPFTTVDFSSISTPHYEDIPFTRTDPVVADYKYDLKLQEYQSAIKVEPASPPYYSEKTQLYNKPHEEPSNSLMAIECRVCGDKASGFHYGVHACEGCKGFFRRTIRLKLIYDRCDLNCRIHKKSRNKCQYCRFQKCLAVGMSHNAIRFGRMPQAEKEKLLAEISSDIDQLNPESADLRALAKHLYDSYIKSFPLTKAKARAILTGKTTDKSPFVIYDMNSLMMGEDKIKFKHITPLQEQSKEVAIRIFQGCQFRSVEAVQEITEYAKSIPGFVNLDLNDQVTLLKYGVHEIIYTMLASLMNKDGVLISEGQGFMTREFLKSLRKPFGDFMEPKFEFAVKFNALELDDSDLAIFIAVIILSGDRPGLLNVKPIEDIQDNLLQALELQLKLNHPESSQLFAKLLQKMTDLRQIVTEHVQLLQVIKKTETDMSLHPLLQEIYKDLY

O=C(CCCN1CC=C(n2c(=O)[nH]c3ccccc32)CC1)c1ccc(F)cc1
inactive: all assays above

CCOC(=O)[C@H](CCc1ccccc1)N[C@@H](C)C(=O)N(CC(=O)O)C1Cc2ccccc2C1
inactive: all assays above

CO[C@]1(NC(=O)CSC(F)F)C(=O)N2C(C(=O)O)=C(CSc3nnnn3CCO)CO[C@H]21
inactive: all assays above

O=C1CCCCCCCCCCOCCCCO1
not listed: [8] | [10]
inactive: all other assays above

CCCCCC#CC(=O)OC
inactive: all assays above

FC(F)(F)c1ccccc1Cl
inactive: all assays above

Cc1ccccc1N=C(N)Nc1ccccc1C
inactive: all assays above

O=c1[nH]ncc2ccccc12
not listed: [10]
inactive: all other assays above

C1COC1
inactive: all assays above

CCCCCCCC/C=C\CCCCCCCCO
inactive: all assays above

Nc1cccc2c1CN(C1CCC(=O)NC1=O)C2=O (configuration not stated)
inactive: all assays above

OCCOCC#CCOCCO
inactive: all assays above

Brc1cc2ccccc2c2ccccc12
inactive: all assays above

C=C(C)[C@@H]1CCC2=CCC[C@@H](C)[C@]2(C)C1
inactive: [1] | [2] | [3] | [4] | [5]

COc1cc(N)c(Cl)cc1C(=O)NC1CCN(CCCOc2ccc(F)cc2)CC1OC (configuration not stated)
inactive: all assays above

CC(=O)Nc1ccc(C)cc1C
inactive: all assays above

CC1CC(C)C(=O)C1=O (configuration not stated)
inactive: all assays above

C1C[C@@H]2[C@H]3CC[C@H](C3)[C@@H]2C1
inactive: all assays above

CCCCCC[C@@H](O)C/C=C\CCCCCCCC(=O)OCC(O)CO (some centres not stated)
not listed: [10]
inactive: all other assays above

NCCNCCO
not listed: [8]
inactive: all other assays above

Cc1ccc(OC(=O)c2ccccc2O)cc1
inactive: all assays above

COc1cc(C(=O)NCCCCCC(=O)O)cc(OC)c1OC
inactive: all assays above

CCN(CC)CCNC(=O)COc1ccc(OC)cc1
not listed: [10]
inactive: all other assays above

CC(=O)OCC[N+](C)(C)C
inactive: all assays above

CCOC(=O)c1ccc(I)cc1
inactive: all assays above

CC(C)COCC(CN(Cc1ccccc1)c1ccccc1)N1CCCC1 (configuration not stated)
inactive: [1] | [2] | [3] | [4] | [5]
active: [6] 26.6 µM

CCC(=O)OC
inactive: all assays above

O[C@@H]1CO[C@H]2[C@@H]1OC[C@@H]2O
inactive: all assays above

CC(O)c1ccccc1 (configuration not stated)
inactive: all assays above

CC(CN(C)C)C(C)(O)Cc1ccc(Cl)cc1 (configuration not stated)
not listed: [10]
inactive: all other assays above

CN(C)CCN1C(=O)c2ccccc2N(C)c2ccccc21
inactive: all assays above

CCc1ccccc1
not listed: [9]
inactive: all other assays above

OC(CCN1CCCC1)(c1ccccc1)C1CCCCC1 (configuration not stated)
inactive: all assays above

CCn1cc(C(=O)O)c(=O)c2cc(F)c(N3CCNCC3)cc21
inactive: all assays above

CC(C)=CCC/C(C)=C/CC/C(C)=C/CCC(=O)OC/C=C(\C)CCC=C(C)C
inactive: all assays above

O=C(/C=C/c1ccccc1)OCCc1ccccc1
not listed: [7]
inactive: all other assays above

C=C(C)C(=O)OCCCCCCCCCCCCC
inactive: all assays above

CCOC(=O)c1ccc(OCCN2C[C@H](O)[C@@H](O)[C@H](O)[C@H]2CO)cc1
inactive: all assays above

CCC(=O)C1CC(C(C)C)CC=C1C (configuration not stated)
inactive: all assays above

Cc1ccccc1S
inactive: [1] | [2] | [3] | [4] | [5] | [6]

C=CC(C)(CCC=C(C)C)OC(=O)CC(C)C (configuration not stated)
not listed: [7]
inactive: all other assays above

NC(=O)c1ccncc1
not listed: [6]
inactive: all other assays above

CCC(C)(C)OC
not listed: [6]
inactive: all other assays above

N#CCc1ccc(Cl)cc1Cl
not listed: [6]
inactive: all other assays above

C[C@]12CC[C@@H]3c4ccc(O)cc4CC[C@H]3[C@@H]1CC[C@@H]2OC(=O)CCC1CCCC1
inactive: [1] | [2] | [3] | [4] | [5] | [7]

O=C(O)CCc1nc(-c2ccccc2)c(-c2ccccc2)o1
active: [4] 15.1 µM
not listed: [6] | [7] | [8]
inactive: all other assays above

O=C(OC(=O)c1ccccc1)c1ccccc1
not listed: [6]
inactive: all other assays above

CC=C(Cl)Cl
not listed: [6] | [8]
inactive: all other assays above

CC(CCC(=O)O)C(=O)O (configuration not stated)
not listed: [6] | [7]
inactive: all other assays above
